# PubChem BioAssay (EPA / NIEHS)
# Several values for one entry are separate records, joined by “and”; a condition that tells them apart may be missing. Equal entries are not always repeated. Inconclusive results are not listed. The source holds several records for some structures; these can differ, active in one and inactive in another. Activity calls are given as the source filed them. The calls were made as follows: active = hit-call score of the fitted dose curve at least 0.9, where 1 is the maximum; inconclusive = response in the unintended direction; inactive = score below 0.9.
# Columns and labels:
# [1] = molecular target: human Insulin Receptor (InsR), INSR (gene 3643) (UniProt P06213); experiment: NVS_ENZ_hInsR: NovaScreen (NVS) Enzymatic Assay for human Insulin Receptor (InsR) (AID 2283168)
# Procedure, shortened: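 Fluorescent substrate phosphorylation by recombinant kinase, product resolved by electrophoretic mobility shift, read 1 h after dosing. Screened in duplicate at 25 uM; hits (e.g., 30% inhibition) run in concentration-response to 50 uM; DMSO as baseline.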
# [2] = molecular target: human Mitogen-Activated Protein Kinase 1 (MAPK 1), MAPK1 (gene 5594) (UniProt P28482); experiment: NVS_ENZ_hMAPK1: NovaScreen (NVS) Enzymatic Assay for human Mitogen-Activated Protein Kinase 1 (MAPK 1) (AID 2283175)
# Procedure, shortened: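 Cell-free recombinant human MAPK1 enzymatic assay, fluorescence/electrophoretic mobility shift read at 1 h; loss of signal vs DMSO. Primary screen in duplicate at 25 uM; actives (e.g. ≥30% inhibition) run as concentration-response up to 50 uM.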
# [3] = molecular target: Mitogen-activated protein kinase 3 (Homo sapiens) (UniProt P27361); experiment: NVS_ENZ_hMAPK3: NovaScreen (NVS) Enzymatic Assay for human Mitogen-Activated Protein Kinase 3 (MAPK 3) (AID 2283177)
# Procedure, shortened: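 Cell-free enzymatic assay with recombinant protein and specific substrate; fluorescence and electrophoretic mobility shift read-out 1 h after dosing. Primary screen duplicate at 25 uM; actives then run in concentration-response up to 50 uM, loss of signal versus DMSO.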
# [4] = molecular target: human MAP Kinase-Activated Protein Kinase 2 (MAPKAPK2), MAPKAPK2 (gene 9261) (UniProt P49137); experiment: NVS_ENZ_hMAPKAPK2: NovaScreen (NVS) Enzymatic Assay for human MAP Kinase-Activated Protein Kinase 2 (MAPKAPK2) (AID 2283178)
# Procedure, shortened: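 Cell-free recombinant human MAPKAPK2 activity measured by fluorescence with electrophoretic mobility shift separation of substrate and product, 1 hr after dosing. Loss of signal versus DMSO; primary screen at 25 uM, concentration-response up to 50 uM.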
# [5] = molecular target: human MET Proto-Oncogene, Receptor Tyrosine Kinase (MET), MET (gene 4233) (UniProt P08581); experiment: NVS_ENZ_hMet: NovaScreen (NVS) Enzymatic Assay for human MET Proto-Oncogene, Receptor Tyrosine Kinase (MET) (AID 2283180)
# Procedure, shortened: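 Cell-free MET kinase assay using recombinant protein and fluorescent substrate, with mobility-shift separation; read 1 h after dosing. Primary duplicate at 25 uM; actives in singleton concentration-response to 50 uM maximum. Signal loss versus DMSO.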
# [6] = molecular target: Collagenase 3 (Homo sapiens) (UniProt P45452); experiment: NVS_ENZ_hMMP13: NovaScreen (NVS) Enzymatic Assay for human Matrix Metalloproteinase-13 (MMP13) (AID 2283182)
# Procedure, shortened: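 Recombinant MMP13 cleaving fluorescent substrate, cell-free, measured 1 h after dosing. Primary duplicate screen at 25 uM; actives tested in concentration-response up to 50 uM; loss of signal relative to DMSO.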
# [7] = molecular target: human Matrix Metalloproteinase-7 (MMP7), MMP7 (gene 4316) (UniProt P09237); experiment: NVS_ENZ_hMMP7: NovaScreen (NVS) Enzymatic Assay for human Matrix Metalloproteinase-7 (MMP7) (AID 2283183)
# Procedure, shortened: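 Cell-free fluorescence enzymatic assay read 1 h after compound addition, activity loss analyzed against DMSO. Primary duplicate testing at 25 uM; compounds meeting threshold rerun in singleton concentration-response up to 50 uM.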
# [8] = molecular target: human Matrix Metalloproteinase-2 (MMP2), MMP2 (gene 4313) (UniProt P08253); experiment: NVS_ENZ_hMMP2: NovaScreen (NVS) Enzymatic Assay for human Matrix Metalloproteinase-2 (MMP2) (AID 2283184)
# Procedure, shortened: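 Cell-free recombinant MMP2 activity with a fluorescent substrate, read 1 h after dosing. Primary screen in duplicate at 25 uM; actives then run in concentration series; loss of signal fitted versus DMSO.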
# [9] = molecular target: human Matrix Metalloproteinase-3 (MMP3), MMP3 (gene 4314) (UniProt P08254); experiment: NVS_ENZ_hMMP3: NovaScreen (NVS) Enzymatic Assay for human Matrix Metalloproteinase-3 (MMP3) (AID 2283185)
# Procedure, shortened: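 Cell-free recombinant human MMP3 activity, fluorescence intensity read 1 h after dosing. Primary screen duplicate at 25 uM, actives retested in concentration series; loss of signal vs DMSO baseline.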
# [10] = molecular target: human Mitogen- and Stress-activated Protein Kinase-1 (Msk1), RPS6KA5 (gene 9252) (UniProt O75582); experiment: NVS_ENZ_hMsk1: NovaScreen (NVS) Enzymatic Assay for human Mitogen- and Stress-activated Protein Kinase-1 (Msk1) (AID 2283187)
# Procedure, shortened: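 Recombinant kinase with fluorescent substrate; product separated by electrophoretic mobility shift, read 1 h after dosing. Screened in duplicate at 25 uM; hits (e.g. ≥30% inhibition) tested in concentration–response up to 50 uM. DMSO baseline.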
# [11] = molecular target: human p21 Activated Kinase 4 (PAK4), PAK4 (gene 10298) (UniProt O96013); experiment: NVS_ENZ_hPAK4: NovaScreen (NVS) Enzymatic Assay for human p21 Activated Kinase 4 (PAK4) (AID 2283189)
# Procedure, shortened: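 Cell-free recombinant human PAK4 activity assay; fluorescent substrate and product separated by electrophoretic mobility shift, read 1 h after dosing. Initially tested in duplicate at 25 uM, relative to DMSO baseline.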
# [12] = molecular target: human Matrix Metalloproteinase-9 (MMP9), MMP9 (gene 4318) (UniProt P14780); experiment: NVS_ENZ_hMMP9: NovaScreen (NVS) Enzymatic Assay for human Matrix Metalloproteinase-9 (MMP9) (AID 2283190);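 also: cell-free recombinant MMP9 protease activity read by fluorescent substrate signal; active means inhibition seen as loss of fluorescence signal versus DMSO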
# Procedure, shortened: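 Cell-free fluorescence-intensity enzyme activity assay using extracted protein, read 1 h after dosing. Loss of signal versus DMSO baseline indicates inhibition; primary screen in duplicate at 25 uM, actives followed up in concentration series.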
# [13] = molecular target: human Phosphodiesterase 4A1 (PDE4A1), PDE4A (gene 5141) (UniProt P27815); experiment: NVS_ENZ_hPDE4A1: NovaScreen (NVS) Enzymatic Assay for human Phosphodiesterase 4A1 (PDE4A1) (AID 2283191)
# Procedure, shortened: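 Cell-free recombinant human PDE4A1 with fluorescent substrate; product separated by electrophoretic mobility shift, 1 h. Screened at 25 uM, then up to 50 uM in concentration-response; loss of signal fitted against DMSO.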
# [14] = molecular target: cAMP-dependent protein kinase catalytic subunit alpha (Homo sapiens) (UniProt P17612); experiment: NVS_ENZ_hPKA: NovaScreen (NVS) Enzymatic Assay for human Protein Kinase A (PKA) (AID 2283192)
# Procedure, shortened: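 Recombinant human PKA with specific fluorescent substrate, product separated by electrophoretic mobility shift, read 1 h after dosing. Primary screen at 25 uM in duplicate; actives then run in concentration-response up to 50 uM, activity relative to DMSO.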
# [15] = molecular target: human Phosphodiesterase 5 (PDE5), PDE5A (gene 8654) (UniProt O76074); experiment: NVS_ENZ_hPDE5: NovaScreen (NVS) Enzymatic Assay for human Phosphodiesterase 5 (PDE5) (AID 2283194)
# Procedure, shortened: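 Recombinant human PDE5 with specific substrate, read 1 h after dosing by fluorescence with electrophoretic mobility-shift separation of substrate and product. Initial single-concentration duplicate screen at 25 uM, actives followed in concentration series; loss of activity versus DMSO.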
# [16] = molecular target: human Phosphodiesterase 10 (PDE10), PDE10A (gene 10846) (UniProt Q9Y233); experiment: NVS_ENZ_hPDE10: NovaScreen (NVS) Enzymatic Assay for human Phosphodiesterase 10 (PDE10) (AID 2283195)
# Procedure, shortened: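 Fluorescence/mobility-shift readout of PDE10A enzyme activity, taken 1 h post-dosing. Primary screen in duplicate at 25 uM; actives (e.g. ≥30% inhibition) retested as singleton concentration-response, top concentration 50 uM.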
# [17] = molecular target: human Phosphoinositide 3-kinase alpha (PI3Ka), PIK3CA (gene 5290) (UniProt P42336); experiment: NVS_ENZ_hPI3Ka: NovaScreen (NVS) Enzymatic Assay for human Phosphoinositide 3-kinase alpha (PI3Ka) (AID 2283196)
# Procedure, shortened: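 Enzyme activity as fluorescence after mobility-shift separation of substrate and product, 1 h reaction, recombinant human PI3Kα; concentration-response to 50 uM max for chemicals passing a 25 uM duplicate screen.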
# [18] = molecular target: human NIMA (Never In Mitosis Gene A)-Related Kinase 2 (NEK2), NEK2 (gene 4751) (UniProt P51955); experiment: NVS_ENZ_hNEK2: NovaScreen (NVS) Enzymatic Assay for human NIMA (Never In Mitosis Gene A)-Related Kinase 2 (NEK2) (AID 2283188)
# Procedure, shortened: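 Cell-free NEK2 enzyme activity after 1 h exposure, read by fluorescence with electrophoretic mobility shift separating substrate and product. Primary screen in duplicate at 25 uM; actives then run as concentration series. Loss of signal versus DMSO scored.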
# [19] = molecular target: human Matrix Metalloproteinase-1 (MMP1), MMP1 (gene 4312) (UniProt P03956); experiment: NVS_ENZ_hMMP1: NovaScreen (NVS) Enzymatic Assay for human Matrix Metalloproteinase-1 (MMP1) (AID 2283181)
# Procedure, shortened: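 Human MMP1 enzyme activity measured by fluorescence 1 h after dosing, cell-free, with a specific substrate. Screened in duplicate at 25 uM; hits (e.g. 30% inhibition) run in concentration-response up to 50 uM; loss of signal versus DMSO.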
# [20] = molecular target: human Janus Kinase 2 (Jak2), JAK2 (gene 3717) (UniProt O60674); experiment: NVS_ENZ_hJak2: NovaScreen (NVS) Enzymatic Assay for human Janus Kinase 2 (Jak2) (AID 2283169)
# Procedure, shortened: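 Cell-free recombinant human JAK2 enzyme activity assay, fluorescence/electrophoretic mobility shift read 1 h after dosing. Screened in duplicate at 25 uM, then concentration-response up to 50 uM; activity as signal loss relative to DMSO.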
# Chain of Mitogen-activated protein kinase 3 (Homo sapiens) (P27361 whole entry, looked up): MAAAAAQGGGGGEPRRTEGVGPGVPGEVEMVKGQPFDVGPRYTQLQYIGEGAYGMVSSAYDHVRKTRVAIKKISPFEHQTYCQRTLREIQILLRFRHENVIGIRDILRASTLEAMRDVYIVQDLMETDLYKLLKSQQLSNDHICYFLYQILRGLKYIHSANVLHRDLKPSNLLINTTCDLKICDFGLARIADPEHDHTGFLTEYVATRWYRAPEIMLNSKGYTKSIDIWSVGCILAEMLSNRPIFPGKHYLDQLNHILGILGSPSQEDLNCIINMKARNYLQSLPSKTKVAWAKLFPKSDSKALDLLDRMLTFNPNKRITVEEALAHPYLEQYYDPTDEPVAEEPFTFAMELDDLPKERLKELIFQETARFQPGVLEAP
# Chain of human Matrix Metalloproteinase-2 (MMP2), MMP2 (gene 4313) (P08253 whole entry, looked up): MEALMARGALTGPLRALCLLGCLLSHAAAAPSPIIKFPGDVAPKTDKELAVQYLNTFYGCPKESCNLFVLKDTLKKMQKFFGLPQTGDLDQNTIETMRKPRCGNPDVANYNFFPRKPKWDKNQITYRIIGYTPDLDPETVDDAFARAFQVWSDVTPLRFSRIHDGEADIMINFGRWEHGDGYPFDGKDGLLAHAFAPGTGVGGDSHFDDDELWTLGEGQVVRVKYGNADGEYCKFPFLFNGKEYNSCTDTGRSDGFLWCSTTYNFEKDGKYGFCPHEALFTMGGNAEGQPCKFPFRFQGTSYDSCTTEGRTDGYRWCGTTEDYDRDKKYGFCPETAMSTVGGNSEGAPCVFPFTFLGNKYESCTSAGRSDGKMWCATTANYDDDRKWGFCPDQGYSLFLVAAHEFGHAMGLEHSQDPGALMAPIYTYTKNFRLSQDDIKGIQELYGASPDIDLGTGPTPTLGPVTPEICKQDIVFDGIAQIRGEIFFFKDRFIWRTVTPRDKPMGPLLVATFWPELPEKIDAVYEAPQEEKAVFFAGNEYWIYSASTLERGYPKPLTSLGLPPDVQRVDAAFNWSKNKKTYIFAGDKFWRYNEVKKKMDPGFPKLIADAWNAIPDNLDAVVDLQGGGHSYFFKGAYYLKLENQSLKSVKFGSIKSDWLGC
# Chain of human Phosphoinositide 3-kinase alpha (PI3Ka), PIK3CA (gene 5290) (P42336 whole entry, looked up): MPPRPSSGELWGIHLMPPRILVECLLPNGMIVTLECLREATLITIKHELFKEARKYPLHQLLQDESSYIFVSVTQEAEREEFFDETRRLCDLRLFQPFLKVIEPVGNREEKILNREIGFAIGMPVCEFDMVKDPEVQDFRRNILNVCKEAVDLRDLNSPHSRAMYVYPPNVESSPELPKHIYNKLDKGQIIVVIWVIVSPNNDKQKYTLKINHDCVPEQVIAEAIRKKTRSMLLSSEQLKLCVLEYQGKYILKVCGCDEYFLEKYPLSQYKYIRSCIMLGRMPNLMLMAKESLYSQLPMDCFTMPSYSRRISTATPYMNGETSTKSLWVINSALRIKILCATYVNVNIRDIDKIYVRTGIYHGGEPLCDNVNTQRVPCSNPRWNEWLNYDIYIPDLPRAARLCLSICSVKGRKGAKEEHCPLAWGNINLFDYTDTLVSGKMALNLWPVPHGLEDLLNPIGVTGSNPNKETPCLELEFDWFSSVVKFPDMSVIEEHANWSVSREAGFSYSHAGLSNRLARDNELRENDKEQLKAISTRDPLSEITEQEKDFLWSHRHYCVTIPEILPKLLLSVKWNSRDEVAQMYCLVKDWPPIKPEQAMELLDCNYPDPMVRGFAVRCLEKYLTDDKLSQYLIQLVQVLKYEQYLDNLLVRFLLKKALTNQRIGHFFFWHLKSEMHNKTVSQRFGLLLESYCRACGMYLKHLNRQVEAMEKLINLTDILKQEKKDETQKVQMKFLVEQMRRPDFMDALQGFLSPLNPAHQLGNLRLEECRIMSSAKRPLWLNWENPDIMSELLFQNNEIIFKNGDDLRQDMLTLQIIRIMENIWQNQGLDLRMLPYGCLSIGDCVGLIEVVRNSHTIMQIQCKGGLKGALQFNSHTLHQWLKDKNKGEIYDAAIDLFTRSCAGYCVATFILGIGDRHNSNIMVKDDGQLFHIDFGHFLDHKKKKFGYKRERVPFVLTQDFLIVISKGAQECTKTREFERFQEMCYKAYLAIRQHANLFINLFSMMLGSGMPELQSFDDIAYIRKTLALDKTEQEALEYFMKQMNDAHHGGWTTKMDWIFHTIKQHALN
# Chain of human Mitogen-Activated Protein Kinase 1 (MAPK 1), MAPK1 (gene 5594) (P28482 whole entry, looked up): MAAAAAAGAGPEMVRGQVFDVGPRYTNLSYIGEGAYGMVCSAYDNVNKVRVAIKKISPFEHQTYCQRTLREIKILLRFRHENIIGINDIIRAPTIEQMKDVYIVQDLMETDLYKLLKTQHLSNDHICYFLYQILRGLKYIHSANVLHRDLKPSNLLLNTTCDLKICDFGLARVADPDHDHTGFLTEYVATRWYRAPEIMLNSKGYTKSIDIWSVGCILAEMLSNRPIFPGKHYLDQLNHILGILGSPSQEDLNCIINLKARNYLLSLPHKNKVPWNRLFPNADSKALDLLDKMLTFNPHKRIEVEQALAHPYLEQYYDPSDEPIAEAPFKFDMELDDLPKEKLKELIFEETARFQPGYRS
# Chain of human Matrix Metalloproteinase-9 (MMP9), MMP9 (gene 4318) (P14780 whole entry, looked up): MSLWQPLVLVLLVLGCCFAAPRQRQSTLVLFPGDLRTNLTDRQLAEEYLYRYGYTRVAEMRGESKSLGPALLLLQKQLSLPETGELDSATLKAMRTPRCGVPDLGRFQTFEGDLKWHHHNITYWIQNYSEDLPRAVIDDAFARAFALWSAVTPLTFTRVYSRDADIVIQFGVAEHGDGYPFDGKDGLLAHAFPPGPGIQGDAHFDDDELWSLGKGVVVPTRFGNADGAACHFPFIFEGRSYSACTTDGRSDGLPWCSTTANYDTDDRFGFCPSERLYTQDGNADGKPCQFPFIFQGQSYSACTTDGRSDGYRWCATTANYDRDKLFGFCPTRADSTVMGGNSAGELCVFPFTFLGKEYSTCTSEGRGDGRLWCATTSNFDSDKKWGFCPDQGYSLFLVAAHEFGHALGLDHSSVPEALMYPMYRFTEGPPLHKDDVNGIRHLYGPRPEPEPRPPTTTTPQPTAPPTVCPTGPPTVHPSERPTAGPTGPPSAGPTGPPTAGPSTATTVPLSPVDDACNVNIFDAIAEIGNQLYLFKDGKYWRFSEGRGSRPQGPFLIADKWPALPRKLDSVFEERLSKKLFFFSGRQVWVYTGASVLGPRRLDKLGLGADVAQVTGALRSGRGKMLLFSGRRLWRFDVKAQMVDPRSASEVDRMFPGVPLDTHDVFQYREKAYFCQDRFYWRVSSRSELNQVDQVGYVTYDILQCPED
# Chain of human Phosphodiesterase 4A1 (PDE4A1), PDE4A (gene 5141) (P27815 whole entry, looked up): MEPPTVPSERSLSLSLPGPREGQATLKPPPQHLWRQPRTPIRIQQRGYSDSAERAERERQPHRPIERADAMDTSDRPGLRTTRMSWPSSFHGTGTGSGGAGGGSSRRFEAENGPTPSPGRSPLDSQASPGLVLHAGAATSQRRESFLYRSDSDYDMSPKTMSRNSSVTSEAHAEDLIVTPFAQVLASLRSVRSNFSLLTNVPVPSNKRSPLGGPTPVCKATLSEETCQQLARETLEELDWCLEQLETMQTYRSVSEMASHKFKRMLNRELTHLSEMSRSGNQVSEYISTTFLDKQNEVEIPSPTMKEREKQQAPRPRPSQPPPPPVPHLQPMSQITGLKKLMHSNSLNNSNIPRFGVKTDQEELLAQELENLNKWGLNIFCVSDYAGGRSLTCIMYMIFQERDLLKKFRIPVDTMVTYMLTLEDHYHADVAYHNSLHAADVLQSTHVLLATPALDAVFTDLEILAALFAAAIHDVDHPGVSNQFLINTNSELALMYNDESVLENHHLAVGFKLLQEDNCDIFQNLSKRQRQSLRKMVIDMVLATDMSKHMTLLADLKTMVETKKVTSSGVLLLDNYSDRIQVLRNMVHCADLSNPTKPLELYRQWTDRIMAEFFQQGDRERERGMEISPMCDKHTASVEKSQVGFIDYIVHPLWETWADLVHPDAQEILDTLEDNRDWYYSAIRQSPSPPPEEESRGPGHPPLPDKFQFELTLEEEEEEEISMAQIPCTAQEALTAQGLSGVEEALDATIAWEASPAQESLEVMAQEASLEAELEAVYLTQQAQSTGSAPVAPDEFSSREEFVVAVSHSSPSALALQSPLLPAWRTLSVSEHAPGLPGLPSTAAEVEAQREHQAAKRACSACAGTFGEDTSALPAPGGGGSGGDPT
# Chain of human Matrix Metalloproteinase-3 (MMP3), MMP3 (gene 4314) (P08254 whole entry, looked up): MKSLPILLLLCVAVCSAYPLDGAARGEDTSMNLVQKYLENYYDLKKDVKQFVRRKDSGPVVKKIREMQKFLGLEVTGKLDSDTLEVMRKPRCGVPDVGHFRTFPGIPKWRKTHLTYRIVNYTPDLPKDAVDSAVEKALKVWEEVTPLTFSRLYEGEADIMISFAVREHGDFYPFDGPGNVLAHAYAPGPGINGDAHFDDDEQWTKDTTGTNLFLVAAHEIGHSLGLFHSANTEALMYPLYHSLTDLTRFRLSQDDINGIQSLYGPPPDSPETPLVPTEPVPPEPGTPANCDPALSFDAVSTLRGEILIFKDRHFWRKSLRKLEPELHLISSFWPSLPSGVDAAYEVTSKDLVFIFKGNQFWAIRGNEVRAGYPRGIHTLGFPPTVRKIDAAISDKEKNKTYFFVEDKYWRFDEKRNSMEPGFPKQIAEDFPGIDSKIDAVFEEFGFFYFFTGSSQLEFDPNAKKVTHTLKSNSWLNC
# Chain of human Matrix Metalloproteinase-7 (MMP7), MMP7 (gene 4316) (P09237 whole entry, looked up): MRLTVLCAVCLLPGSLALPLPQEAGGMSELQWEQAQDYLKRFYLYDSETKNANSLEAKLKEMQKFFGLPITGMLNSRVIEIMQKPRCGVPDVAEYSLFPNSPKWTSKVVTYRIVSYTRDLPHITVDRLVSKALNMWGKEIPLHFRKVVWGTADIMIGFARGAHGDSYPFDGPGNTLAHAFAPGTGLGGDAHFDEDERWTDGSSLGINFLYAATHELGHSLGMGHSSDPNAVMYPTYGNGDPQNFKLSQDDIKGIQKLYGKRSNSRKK
compound,measurement,setting,value
O=S(=O)(O)C(F)(F)C(F)(F)C(F)(F)C(F)(F)C(F)(F)C(F)(F)C(F)(F)C(F)(F)F,AC50,[1],11.7 µM (active)
same,AC50,[2],34.9 µM (active) and 41 µM (active)
same,AC50,[3],32.7 µM (active)
same,outcome,[4],inactive
same,AC50,[5],36.1 µM (active) and 40.4 µM (active)
same,AC50,[6],7.53 µM (active) and 43 µM (active)
same,AC50,[7],1.73 µM (active)
same,outcome,[8],inactive
same,AC50,[9],22.6 µM (active) [middle of 4 runs]
same,AC50,[10],24.1 µM (active)
same,AC50,[11],25 µM (active)
same,outcome,[12],inactive
same,AC50,[13],5.35 µM (active)
same,AC50,[14],36.3 µM (active) and 47.7 µM (active)
same,AC50,[15],25 µM (active) and 21.9 µM (active)
same,outcome,[16],inactive
same,AC50,[17],6.79 µM (active) and 4.5 µM (active) and 8.3 µM (active)
CN1CSC(=S)N(C)C1,outcome,[12],inactive
COP(=S)(OC)Oc1ccc([N+](=O)[O-])cc1,outcome,[13],inactive
O=[N+]([O-])/N=C1\NCCN1Cc1ccc(Cl)nc1,outcome,[3],inactive
same,outcome,[17],inactive
COC(=O)c1ccccc1S(=O)(=O)NC(=O)Nc1nc(C)nc(OC)n1,outcome,[6],inactive
N#Cc1c(Cl)c(Cl)c(Cl)c(C#N)c1Cl,outcome,[3],inactive
same,outcome,[7],inactive
same,outcome,[18],inactive
same,AC50,[15],31.8 µM (active)
same,outcome,[16],inactive
same,AC50,[17],33.1 µM (active)
CC(C)(C)C(O)/C(=C\c1ccc(Cl)cc1Cl)n1cncn1 (configuration not stated),outcome,[2],inactive
Oc1ccc(Cl)cc1Cc1ccccc1,outcome,[4],inactive
same,AC50,[19],6.03 µM (active)
same,outcome,[19],inactive
same,AC50,[7],6.41 µM (active)
same,outcome,[12],inactive
same,outcome,[13],inactive
same,outcome,[15],inactive
same,outcome,[17],inactive
Oc1cc(Cl)ccc1Oc1ccc(Cl)cc1Cl,outcome,[20],inactive
same,outcome,[2],inactive
same,outcome,[3],inactive
same,AC50,[7],13 µM (active)
same,outcome,[7],inactive
same,outcome,[8],inactive
same,outcome,[11],inactive
same,outcome,[12],inactive
same,outcome,[15],inactive
CCC(C)(C)C(=O)OC1=C(c2ccc(Cl)cc2Cl)C(=O)OC12CCCCC2,outcome,[8],inactive
